Source: PubChem BioAssay AID1085 (Emory University Molecular Libraries Screening Center, 2008)
Hit rate of the full screen: of about 220,000 compounds, about 930 (0.42%) were called active. No stated cut-off is given here; in the data, active means inhibition above about 50%; inactive means the rest. The full list was thinned out, with actives kept by preference.

What follows are molecules tested against Glycoprotein 42 (Epstein-Barr virus (strain AG876)) (UniProt Q1HVG2) (assay: Epstein-Barr virus gp42 inhibitors, primary screen, biochemical, uHTS, fluorescence polarization (AID 1085)). Conditions: Fluorescence polarization binding assay, mP read-out; active compounds read high; tested at 21.74 µM.
Sequence of Glycoprotein 42 (Epstein-Barr virus (strain AG876)) (Q1HVG2 whole entry, looked up): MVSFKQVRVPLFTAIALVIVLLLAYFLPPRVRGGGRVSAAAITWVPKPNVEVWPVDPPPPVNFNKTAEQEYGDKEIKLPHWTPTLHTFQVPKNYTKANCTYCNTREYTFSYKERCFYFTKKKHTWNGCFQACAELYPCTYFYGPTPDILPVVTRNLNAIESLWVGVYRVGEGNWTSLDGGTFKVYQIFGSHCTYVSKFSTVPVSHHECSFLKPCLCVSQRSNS

Compound	inhibition
N#C/C(=C\c1ccccc1C(F)(F)F)C(=O)Nc1ccccc1F	-19.9% (inactive)
O=C(Nc1nnc(Cc2ccc(Cl)cc2)s1)c1cccnc1	-5.07% (inactive)
CC(C)(C)c1ccc(/C=C/C(=O)Nc2ncccn2)cc1	-8.99% (inactive)
O=S(=O)(Cc1cc(Sc2ccccc2)nc(-c2ccccc2)n1)c1ccccc1	3.74% (inactive)
CCOC(=O)N/N=C1\CC(C)S(=O)(=O)c2ccc(Cl)cc21 (stereo not drawn)	0.18% (inactive)
CC(=O)Nc1ccc(S(=O)(=O)N2CCN(C(=O)c3ccccc3F)CC2)cc1	-7.73% (inactive)
COc1ccc(-n2cnnc2SCC(=O)Nc2cccc([N+](=O)[O-])c2)cc1	6.38% (inactive)
N#C/C(=C(/O)Cc1cccc2ccccc12)c1nc2ccccc2s1	4% (inactive)
O=S(=O)(c1ccc(F)cc1)N1CCN(C(=S)NC2CCCC2)CC1	-9.24% (inactive)
CNc1nc2c(C)cccn2c(=O)c1C=Nc1ccc(OC)cc1	-10.2% (inactive)
C=CCn1c(CSc2nc3ccccc3s2)nnc1SCC(=O)NCc1ccco1	50.6% (active)
O=C(Nc1nnc(Cc2ccc(Cl)cc2)s1)c1ccncc1	0.5% (inactive)
Cc1ccc(C(=O)COC(=O)CCCC(=O)NC2CCCCC2)cc1[N+](=O)[O-]	4.86% (inactive)
Cc1cccc(OCCNC(=S)NC(=O)c2cccnc2)c1	-11% (inactive)
Cc1cc(F)ccc1S(=O)(=O)Nc1ncnc2scc(-c3ccc(F)cc3)c12	9.65% (inactive)
Cc1ccccc1N1C(=O)C(Oc2ccc(Cl)cc2)C1CNCC1CCCO1 (stereo not drawn)	-2.06% (inactive)
Cc1c(C(=O)Nc2cccc(Cl)c2)cn2c(nc3ccccc32)c1C#N	-23.4% (inactive)
CCOC(=O)c1cc2n(c1N)-c1ccccc1C2=O	157% (active)
CN1CCc2nc(SC(C(=O)O)c3ccccc3)c(C#N)c(-c3cccs3)c2C1 (stereo not drawn)	6.93% (inactive)
C/C=C\C=C\C(=O)N1CC2(CC(c3cccc(NC(=O)/C(C)=C\C)c3)=NO2)C[C@H]1C(N)=O (stereo partly drawn)	-17.9% (inactive)
Cc1ccc(C(=O)NNc2ncnc3ccccc23)cc1	-1.4% (inactive)
CC[N+]1(CC)CC2=Cc3ccccc3CC2C1 (stereo not drawn)	-0.55% (inactive)

Compound	inhibition
CCCC[C@@H]1CN=C(N)N1CCc1cc(C(F)(F)F)cc(C(F)(F)F)c1	-11.3% (inactive)
O=C(C1=C(O)C(=O)N(CCOCCO)C1c1ccccn1)c1cccs1 (stereo not drawn)	-10.3% (inactive)
CCn1c(COc2ccccc2)nnc1SCC(=O)NCc1ccco1	2.39% (inactive)
COc1ccc(C2CC(c3ccc(C)cc3)Nc3nc(N)nn32)cc1 (stereo not drawn)	-6.12% (inactive)
CCOC(=O)c1c(NC(=O)CNC2CCCc3ccccc32)sc(C(N)=O)c1C (stereo not drawn)	-9.07% (inactive)
CCOC(=O)/C(C#N)=C/c1ccc(N2CCCCC2)cc1	-25.7% (inactive)
Cc1ccc(S(=O)(=O)Nc2nc3ccccc3nc2N2CCc3ccccc3C2)cc1	8.67% (inactive)
COc1cc(N2C(=O)CC3(CCCC3)CC2=O)cc(OC)c1OC	-4.54% (inactive)
COCCOC(=O)c1sc(=S)n(CCOC)c1N	85.3% (active)
NC1=NC(=O)C2(COC(c3ccccc3Cl)OC2)S1 (stereo not drawn)	-11.7% (inactive)
CC(C)CCN1CCN(C/C=C/c2ccco2)CC1CCO (stereo not drawn)	0.69% (inactive)
O=C(C1=C(O)C(=O)N(c2ncccn2)C1c1cccs1)c1ccco1 (stereo not drawn)	65.7% (active)
CCN(CC)c1ccc2oc(=O)c(C)nc2c1	51.1% (active)
COc1cccc(N(CC(=O)NCCSc2ccccn2)S(C)(=O)=O)c1	-23.3% (inactive)
O=C(COC(=O)CNS(=O)(=O)c1ccccc1)NC12CC3CC(CC(C3)C1)C2	-4.36% (inactive)
COc1ccc(C2=CC(c3cccc(OC)c3)n3nnnc3N2)cc1 (stereo not drawn)	-13.3% (inactive)
CN(C)c1ccc(NC(=S)N(CCc2ccccc2)C2CC(=O)N(c3c(Cl)cccc3Cl)C2=O)cc1 (stereo not drawn)	-7.96% (inactive)
CN(c1ccccc1)S(=O)(=O)c1cccc(NC(=O)Cc2c(F)cccc2Cl)c1	13.1% (inactive)
COc1ccc(N(CCC#N)S(=O)(=O)c2ccc(Cl)cc2)cc1	-7.41% (inactive)
O=c1[nH]c2c(c(=O)n1Cc1ccccc1)CCC2	-9.97% (inactive)
CCOc1ccc2nc(N3CCCN(C(=O)Nc4ccccc4C)CC3)c(C#N)cc2c1	53.8% (active)
COc1ccccc1NC(=O)C[n+]1ccccc1	-3.15% (inactive)

Compound	inhibition
Cc1nn(C)cc1N1C(=O)c2cccc3c(N)ccc(c23)C1=O	149% (active)
CN1CCN(CCNC(=O)Nc2ccc([N+](=O)[O-])cc2)CC1	-6.33% (inactive)
O=C(Nc1ccnc(-c2ccncc2)n1)c1cccs1	-5.75% (inactive)
O=C(/C=C/c1cn(-c2ccccc2)nc1-c1ccc2c(c1)OCCO2)NCCCN1CCOCC1	-12.9% (inactive)
O=S(=O)(c1cccc(C(F)(F)F)c1)N1CCN(c2cnccn2)CC1	-12.8% (inactive)
O=C1c2cccc3c([N+](=O)[O-])ccc(c23)C(=O)N1CC1CCCO1 (stereo not drawn)	64.2% (active)
Cc1nn(-c2cc(Cl)ccc2N)c(=O)c2ccccc12	-22.9% (inactive)
COc1cc(C(F)(F)F)nc2c(Br)c(C(C)(C)C)nn12	-5.73% (inactive)
Cc1sc2nc(CC(N)=O)[nH]c(=O)c2c1-c1ccccc1	-7.12% (inactive)
COc1ccccc1OCC(=O)OCn1c(SC)nnc(C)c1=O	-6.57% (inactive)
CC1CCCN(S(=O)(=O)c2ccc(N(C(=O)c3cnccn3)C(C(=O)NC3CCCCC3)c3cccs3)cc2)C1 (stereo not drawn)	-17.8% (inactive)
O=C(Nc1ccc(N2CCN(C(=O)c3ccccc3)CC2)c(Cl)c1)c1ncn[nH]1	-5.31% (inactive)
O=C(/C=C/Nc1ccc(S(=O)(=O)Nc2cnc3ccccc3n2)cc1)c1cccnc1	0.92% (inactive)
Cc1cc(C)n2nc(C(=O)N3CCN(Cc4ccc5c(c4)OCO5)CC3)nc2n1	-5.29% (inactive)
COc1ccc(Cc2nnc(NC(=O)Cc3cccs3)s2)cc1	73.9% (active)
O=C(O)CS/C(=C\c1ccc(F)cc1)c1nc2ccccc2s1	-2.63% (inactive)
COc1ccc(-c2nc(CS(=O)CC(=O)NCc3ccccn3)c(C)o2)cc1 (stereo not drawn)	117% (active)
O=C(NCc1ccc2c(c1)OCO2)c1ccc2c(c1)C(=O)N(CC1CCCO1)C2=O (stereo not drawn)	-19.8% (inactive)
COC(=O)CCCC1=CC2=CC(=O)C(C)(OC(=O)c3cccs3)C(=O)C2=CN1c1cccc(C#N)c1 (stereo not drawn)	78% (active)
Cc1cccc2cc3c(N)c(C(=O)N4CCCc5ccccc54)sc3nc12	88.5% (active)
COc1cc(/C=C(\C#N)c2nc3c(s2)CC(C)CC3)ccc1O (stereo not drawn)	-29.5% (inactive)
O=C(c1[nH]ncc1-c1ccc(Cl)cc1)C1CO1 (stereo not drawn)	-0.17% (inactive)

Compound	inhibition
Cc1cc(C(=O)N/N=C/c2ccc(N3CCOCC3)cc2)c(C)o1	-16.3% (inactive)
CCN(CC)c1ccc2cc(C(=O)O)c(=O)oc2c1	-20.2% (inactive)
O=C1c2ccccc2-c2ncnc3c(N4CCOCC4)cc(N4CCOCC4)c1c23	51.8% (active)
COc1ccc(-c2nc(CS(=O)CC(=O)N3CCc4ccccc4C3)c(C)o2)cc1 (stereo not drawn)	-1.18% (inactive)
O=C(N/N=C/c1ccc(OCc2ccccc2)cc1)c1ccc(O)cc1	-4.07% (inactive)
Cc1ccc(C)c(SCc2nc3sc(C(=O)O)c(C)c3c(=O)[nH]2)c1	-9.06% (inactive)
COCCNC(=O)Nc1ccc2nc(-c3ccco3)c(-c3ccco3)nc2c1	52.7% (active)
CC1CN(S(=O)(=O)c2ccc(C(=O)Nc3sccc3C(N)=O)cc2)CC(C)O1 (stereo not drawn)	6.08% (inactive)
COCCn1c(Cc2cccn2C)nnc1SCC(=O)Nc1nccs1	0.89% (inactive)
Cc1c(NC(=S)NCc2ccc(F)cc2)cccc1[N+](=O)[O-]	-0.91% (inactive)
O=C(NCc1ccccn1)c1ccc2nc(-c3ccco3)c(-c3ccco3)nc2c1	33.5% (inactive)
CCOC(=O)C1=C(c2ccccc2)N=C2SCC(=O)N2C1c1ccc(O)c(OC)c1 (stereo not drawn)	-7.62% (inactive)
O=C(CCCCCN1C(=O)c2cccc3cccc(c23)C1=O)NCc1ccco1	-16.7% (inactive)
COc1ccc(N2C(=O)c3cccc4cccc(c34)C2=O)nn1	15.4% (inactive)
Cc1cccc(NC(=S)NC23CN4CN(CN(C4)C2)C3)c1	-1.99% (inactive)
Brc1ccc(C2=CC(c3ccco3)n3ncnc3N2)cc1 (stereo not drawn)	105% (active)
[O-][N+]12CCCCC1CCCC2CO (stereo not drawn)	-12% (inactive)
CCN(CC)S(=O)(=O)c1ccc(N2CCOCC2)c(NC(=O)C2COc3ccccc3O2)c1 (stereo not drawn)	-2.58% (inactive)
CCN(c1ccc(NC(=O)COC(=O)CCc2nc3ccccc3n2-c2ccccc2)cc1)C(C)C	-13% (inactive)
COc1ccc(/C(C)=N/NC(=O)CCC(=O)Nc2ccc(Cl)cc2Cl)c(OC)c1	-0.68% (inactive)
CCc1nnc(NC(=O)Cc2cccs2)s1	15.8% (inactive)
CCN(CC)c1ccc2c(Nc3ccccc3)c(C=O)c(=O)oc2c1	-27.9% (inactive)
